Laboratory results as given in PubChem BioAssay AID1159580 (chemical genetic matrix, 2015).
In all, about 5,500 compounds went through this assay and about 2,000 (36%) were called active. About 18% were inconclusive and are not listed. Cut-off read from the data, not from the text of the source: active = normalized growth mostly below about 0.91 (no sharp cut-off); inconclusive = no clear call, values can overlap the other calls; inactive = mostly above about 0.92. This is one part of the list.

Assay: chemical genetic growth profiling, strain panel (AID 1159580);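 note: tested at 20 µM; growth read once vehicle control cultures reached saturation at 30 °C; 1 = growth at the plate median or of vehicle wells; lower values mean less growth of the strain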
Details: S. cerevisiae deletion strains, growth OD

Measured: normalized growth

Cc1c(C(=O)N(Cc2ccccc2)Cc2cccs2)cnn1-c1ccc(Cl)cc1
inactive: locus YAR019C, strain CDC15, active compounds read low 0.992 | locus YBL105C, strain PKC1, active compounds read low 0.989 | locus YBR135W, strain CKS1, active compounds read low 0.984 | locus YBR136W, strain MEC1, active compounds read low 0.981 | locus YBR160W, strain CDC28, active compounds read low 0.981 | locus YDL017W, strain CDC7, active compounds read low 0.998 | locus YDL028C, strain MPS1, active compounds read low 0.985 | locus YDL101C, strain DUN1, active compounds read low 0.99 | locus YDL108W, strain KIN28, active compounds read low 0.985 | locus YDL132W, strain cdc53, active compounds read low 0.976 | locus YDL214C, strain PRR2, active compounds read low 0.947 | locus YDR052C, strain DBF4, active compounds read low 1 | locus YDR054C, strain cdc34, active compounds read low 0.987 | locus YDR226W, strain ADK1, active compounds read low 0.996 | locus YDR477W, strain SNF1, active compounds read low 0.946 | locus YER123W, strain YCK3, active compounds read low 0.94 | locus YER133W, strain GLC7, active compounds read low 0.957 | locus YFL009W, strain cdc4, active compounds read low 0.986 | locus YFL029C, strain CAK1, active compounds read low 0.988 | locus YFR003C, strain YPI1, active compounds read low 0.99 | locus YFR019W, strain FAB1, active compounds read low 0.963 | locus YFR028C, strain CDC14, active compounds read low 0.981 | locus YGR040W, strain KSS1, active compounds read low 0.938 | locus YGR052W, strain FMP48, active compounds read low 1.03 | locus YGR092W, strain DBF2, active compounds read low 0.967 | locus YHR030C, strain SLT2, active compounds read low 0.934 | locus YHR079C, strain IRE1, active compounds read low 0.953 | locus YHR082C, strain KSP1, active compounds read low 1.03 | locus YHR205W, strain SCH9, active compounds read low 0.919 | locus YIL147C, strain SLN1, active compounds read low 0.997 | locus YJL095W, strain BCK1, active compounds read low 0.945 | locus YJL128C, strain PBS2, active compounds read low 0.967 | locus YJL157C, strain FAR1, active compounds read low 0.935 | locus YJR016C, strain ILV3, active compounds read low 0.982 | locus YJR066W, strain TOR1 (second series), active compounds read low 0.883 | locus YJR066W, strain TOR1, active compounds read low 1.02 | locus YKL048C, strain ELM1, active compounds read low 0.97 | locus YKL067W, strain YNK1, active compounds read low 0.968 | locus YKL101W, strain HSL1, active compounds read low 0.94 | locus YKL193C, strain SDS22, active compounds read low 0.982 | locus YKL203C, strain TOR2, active compounds read low 0.997 | locus YLR113W, strain HOG1, active compounds read low 0.925 | locus YLR133W, strain CKI1, active compounds read low 0.936 | locus YLR403W, strain SFP1, active compounds read low 0.915 | locus YML070W, strain DAK1, active compounds read low 0.926 | locus YMR001C, strain CDC5, active compounds read low 0.987 | locus YMR205C, strain PFK2 (second series), active compounds read low 0.944 | locus YMR277W, strain FCP1, active compounds read low 0.989 | locus YNL006W, strain LST8, active compounds read low 1.01 | locus YNL020C, strain ARK1, active compounds read low 0.945 | locus YNL161W, strain CBK1, active compounds read low 0.995 | locus YNL183C, strain NPR1, active compounds read low 0.995 | locus YNL207W, strain RIO2, active compounds read low 0.989 | locus YNL222W, strain SSU72, active compounds read low 0.99 | locus YNL307C, strain MCK1 (second series), active compounds read low 0.95 | locus YOL078W, strain AVO1, active compounds read low 0.989 | locus YOL136C, strain PFK27, active compounds read low 0.926 | locus YOR061W, strain CKA2, active compounds read low 0.95 | locus YOR119C, strain RIO1, active compounds read low 1 | locus YOR231W, strain MKK1, active compounds read low 0.888 | locus YOR329C, strain SCD5, active compounds read low 0.99 | locus YPL031C, strain PHO85, active compounds read low 0.962 | locus YPL153C, strain RAD53, active compounds read low 0.926 | locus YPL204W, strain HRR25, active compounds read low 0.931 | locus YPL209C, strain IPL1, active compounds read low 0.988 | locus YPL256C, strain CLN2, active compounds read low 0.922 | locus YPR025C, strain CCL1, active compounds read low 0.99 | locus YPR106W, strain ISR1, active compounds read low 0.974 | locus YPR111W, strain DBF20, active compounds read low 0.972 | strain NNK1, active compounds read low 0.986 | strain TSCII, active compounds read low 0.973
